This passage reports efficacy, outcome and AC50 results from PubChem BioAssay (NCATS).

The conditions of assay [1]: Ebola virus entry assay, green fluorescence channel.
For assay [2] the following is noted: Ebola virus entry assay, blue channel fluorescence.
The conditions of assay [3]: Ebola virus entry assay, ratio channel.
The conditions of assay [4]: Ebola virus entry assay, green channel fluorescence.
The conditions of assay [5]: Ebola virus entry assay, reporter ratio channel; Channel type: primary.
For assay [6] the following is noted: Ebola virus entry assay, blue channel (ratio component).

Values without a mark were called inactive. For part of these data: Potency and affinity values are given separately. Calls of active or inactive are those of the source. The rule behind the calls is not given here.
Throughout, for efficacy: 0% is about no effect.

As for `CCCCC1(COC(=O)CCC(=O)O)C(=O)N(c2ccccc2)N(c2ccccc2)C1=O`, in assay [1], the efficacy is -12.3%. For the same compound, the result in assay [2], in assay [3], in assay [4], in assay [5] and in assay [6] was inactive.

As for `Nc1ccn([C@H]2CC[C@@H](CO)O2)c(=O)n1`, the efficacy in assay [1] was -13.2%. The result in assay [2], in assay [3], in assay [4], in assay [5] and in assay [6] was inactive.

As to `CN(C)CC[C@@H](c1ccc(Cl)cc1)c1ccccn1`, the efficacy in assay [1] is -31.3%. Moreover, the result in assay [2], in assay [3], in assay [4], in assay [5] and in assay [6] was inactive.

Turning to `COc1cc2[nH]c(=O)[nH]c(=O)c2cc1OC`, the efficacy in assay [1] is 23.8%. For the same compound, the outcome in assay [2], in assay [3], in assay [4], in assay [5] and in assay [6] was inactive.

As for `C/C=C/C(=O)N(CC)c1ccccc1C`, the efficacy in assay [1] was 23.4%. For the same compound, the compound was classed as inactive in assay [2], in assay [3], in assay [4], in assay [5] and in assay [6].

`NS(=O)(=O)c1cc2c(cc1Cl)NC(C1CC3C=CC1C3)NS2(=O)=O` (stereo unspecified): the efficacy in assay [1] was -30.9%. Further, the outcome in assay [2], in assay [3], in assay [4], in assay [5] and in assay [6] was inactive.

Regarding `CCCCCCc1ccc(O)cc1O`, the efficacy in assay [1] is -21%. Further, the outcome in assay [2], in assay [3], in assay [4] and in assay [6] was inactive. For the same compound, the AC50 (commonly the midpoint of the concentration-response curve, whichever way the signal moves) in assay [5] was 39.8 µM (active).

Take `Oc1ccc(O)cc1`: in assay [1], the efficacy is 16.5%. In addition, the compound was called inactive in assay [2], in assay [3], in assay [4], in assay [5] and in assay [6].

`CCCCC(CC)COC(=O)C(C#N)=C(c1ccccc1)c1ccccc1` (stereo unspecified): the efficacy in assay [1] is 53.9%. Besides, the outcome in assay [2], in assay [3], in assay [4], in assay [5] and in assay [6] was inactive.

For `CCN(CC)C(=O)C1CN2CCc3cc(OC)c(OC)cc3C2CC1OC(C)=O` (stereo unspecified), the efficacy in assay [1] is -20.8%. Also, the outcome in assay [2], in assay [3], in assay [4], in assay [5] and in assay [6] was inactive.

Regarding `CC(=O)O[C@H]1CC[C@@]2(C)C(=CC[C@@H]3[C@@H]2CC[C@]2(C)C(C(C)=O)=CC[C@@H]32)C1`, the efficacy in assay [1] is -13.1%. The compound was classed as inactive in assay [2], in assay [3], in assay [4], in assay [5] and in assay [6].

`O=C1NC(=O)[C@@]2(CCOc3ccc(F)cc32)N1`: in assay [1], the efficacy is -52%. Further, the compound was called inactive in assay [2], in assay [3], in assay [4], in assay [5] and in assay [6].

`Nc1ccncc1N`: in assay [1], the efficacy is -16.5%. In addition, the compound was called inactive in assay [2], in assay [3], in assay [4], in assay [5] and in assay [6].

Regarding `CCOC(=O)C(C#N)=C(c1ccccc1)c1ccccc1`, the efficacy in assay [1] was 19.4%. In addition, the compound was called inactive in assay [2], in assay [3], in assay [4], in assay [5] and in assay [6].

Consider `COc1cccc2c1C(=O)c1c(O)c3c(c(O)c1C2=O)C[C@@](O)(C(=O)CO)C[C@@H]3O[C@H]1C[C@H](N)[C@H](O[C@@H]2CCCCO2)[C@H](C)O1`, for which the efficacy in assay [1] is 15.3%. Further, the compound was classed as inactive in assay [2], in assay [3], in assay [4], in assay [5] and in assay [6].

As for `CC(=O)OCC(=O)NCCCOc1cccc(CN2CCCCC2)c1`, the efficacy in assay [1] was -11.5%. For the same compound, the compound was classed as inactive in assay [2], in assay [3], in assay [4], in assay [5] and in assay [6].

`CC(=O)OCC(=O)Nc1cc(C#N)cc(NC(=O)COC(C)=O)c1Cl`: in assay [1], the efficacy was 24.6%. Also, the call in assay [2], in assay [3], in assay [4], in assay [5] and in assay [6] was inactive.

Take `Cc1c(Cl)cccc1Nc1ccccc1C(=O)O`: the efficacy in assay [1] is 13.8%. For the same compound, the compound was called inactive in assay [2], in assay [3], in assay [4], in assay [5] and in assay [6].

For the compound `CCn1cc(C(=O)O)c(=O)c2cc(F)c(N3CCNCC3)nc21`, the efficacy in assay [1] is -17.3%. Moreover, the outcome in assay [2], in assay [3], in assay [4], in assay [5] and in assay [6] was inactive.

For the compound `CCOc1cc(N)c(Cl)cc1C(=O)NCC1CN(Cc2ccc(F)cc2)CCO1` (stereo unspecified), in assay [1], the efficacy was 26.3%. Moreover, the result in assay [2], in assay [3], in assay [4] and in assay [6] was inactive. In addition, the half-maximal activity concentration (AC50) in assay [5] is 39.8 µM (active).

`FC(F)(F)C(F)(F)C(F)(F)C(F)(F)C(F)(F)C(F)(F)C(F)(F)C(F)(F)Br`: in assay [1], the efficacy is -14.2%. Further, the outcome in assay [2], in assay [3], in assay [4], in assay [5] and in assay [6] was inactive.

For the compound `CCc1oc2ccccc2c1C(=O)c1cc(Br)c(O)c(Br)c1`, in assay [1], the efficacy is 16.5%. In addition, the compound was called inactive in assay [2], in assay [3], in assay [4], in assay [5] and in assay [6].

For the compound `O=C(O)c1ccccc1Nc1cc(Cl)ccc1C(=O)O`, the efficacy in assay [1] is -12.4%. For the same compound, the compound was classed as inactive in assay [2], in assay [3], in assay [4], in assay [5] and in assay [6].

As to `NC(=O)C1(N2CCCCC2)CCN(CCCC(=O)c2ccc(F)cc2)CC1`, the efficacy in assay [1] is 25.9%. Moreover, the call in assay [2], in assay [3], in assay [4], in assay [5] and in assay [6] was inactive.

Regarding `CC(=O)Oc1ccc(C(=C2CCCCC2)c2ccc(OC(C)=O)cc2)cc1`, in assay [1], the efficacy was -12.6%. The call in assay [2], in assay [3], in assay [4], in assay [5] and in assay [6] was inactive.

On to `CC(=O)Nc1ccc(S(=O)(=O)Nc2ccc([N+](=O)[O-])cc2)cc1`, for which the efficacy in assay [1] is -17.6%. The compound was classed as inactive in assay [2], in assay [3], in assay [4], in assay [5] and in assay [6].
